The source of these data is PubChem BioAssay.

Molecules are shown by their SMILES. Records with an inconclusive call do not appear. Activity calls are given as the source filed them.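 Rule for the calls, unless noted: active = GFP signal, as percent of the solvent control, above the screen mean plus 3 SD, about 149; inconclusive = no reading because the compound's own fluorescence upset strain identification; inactive = the rest.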

Assay [1] can be described thus: rapamycin-like changes in RPL19A-GFP expression – cell-based, S. cerevisiae, multiplex flow cytometry, primary screen (AID 1862; in the data active = percent of DMSO control GFP below about 86%;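 note: lower values mimic rapamycin by blocking the RPL19A rise seen in DMSO cells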). The conditions noted are these: S. cerevisiae RPL19A-GFP strain, flow cytometry fluorescence, 3 h; at 10 µM; stronger effect = lower value. (In flow cytometry, cells or beads pass a laser one at a time.)
Assay [2] in a line: TOR pathway GLN3 branch reporter MEP2-GFP changes – S. cerevisiae, multiplex flow cytometry, primary screen (AID 1867;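 active = GFP response, as percent of the DMSO control, above the screen-wide mean plus 3 SD, about 139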;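 note: median GFP channel fluorescence of barcode-gated MEP2-GFP cells measured by flow cytometry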). The conditions noted are these: S. cerevisiae MEP2-GFP strain, 3 h, at 10 µM, stronger effect = higher value, 100% means same as DMSO wells.
A short description of assay [3]: TOR pathway RTG branch CIT2 reporter changes – S. cerevisiae, GFP fusion, multiplex flow cytometry, primary screen (AID 1870;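 active = percent response above a set limit, the screen-wide mean plus 3 SD, cut at about 130% in these data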;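 note: barcoded CIT2-GFP strain pooled with four other GFP strains with rapamycin as positive control; median GFP fluorescence per well over plate mean of DMSO wells so 100% = DMSO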). Conditions: S. cerevisiae CIT2-GFP expression, 3 h, at 10 µM, stronger effect = higher value.
Assay [4] in a line: TOR pathway LAP4-GFP level changes – S. cerevisiae, multiplex flow cytometry, primary screen (AID 1873). Conditions: S. cerevisiae LAP4-GFP expression, 3 h, at 10 µM, stronger effect = higher value.
A short description of assay [5]: yeast AGP1-GFP level changes, GLN3 branch – cell-based, multiplex flow cytometry, S. cerevisiae, primary screen (AID 1887;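 active = GFP signal above the screen-wide mean plus 3 SD, that is over about 124.5% of the solvent control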;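 note: AGP1-GFP fusion strain of S. cerevisiae within a five-strain barcoded multiplex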). Conditions: 3 h, at 10 µM, stronger effect = higher value.
The nature of assay [6]: reduced mouse 2C T cell binding to pMHC/ICAM-1 vesicles – MLPCN validation set, flow cytometry, LFA-1/ICAM-1 modulator project, pilot screen (AID 2523;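 active = response below a set limit, under 55% cells CD8-positive and vesicle-bound, and CD8 cells' 90th-percentile brightness under 279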;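 for vesicle binding response: mean PE anti-B7-1 fluorescence of CD8+ cells relative to row control; 100% = QL9-loaded vesicles with DMSO vehicle in the same plate row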). Conditions: 2C mouse CD8+ T cells, at 7 µM, stronger effect = lower value; double positive events: measured here: CD8+/vesicle+ event percentage.
Assay [7] has as its target Integrin beta-1 (Homo sapiens) + Integrin alpha-4 (Homo sapiens) (UniProt P13612+P05556). The assay can be described thus: alpha4beta1 integrin LIBS antibody binding reduction – U937 cells, HUTS-21 mAb, flow cytometry, validation set, VLA-4 allosteric modulator project, pilot screen (AID 2674;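 active = inhibition above 50%, about 3 SD of the validation set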;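 note: antibody binding induced by the VLA-4 ligand LDV present at three times its Kd; 0% = LDV ligand with antibody and no compound and 100% = antibody without LDV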). Conditions: HUTS-21 LIBS mAb binding, at 6.7 µM, stronger effect = higher value, binding induced by LDV ligand.

Assay [8] in a line: calorie-restriction mimetic ROS inhibitors, yeast – validation compound set, pilot screen (AID 2706;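 active = superoxide response below 65% of plate, a cut near 3 SD across the whole screen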;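 note: yeast exposed to compound for one week at 30 degrees C before staining; 100% = mean of all compound wells on the same plate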). Conditions: S. cerevisiae aging, superoxide DHE fluorescence; at 10 µM, stronger effect = lower value.
Assay [9] addresses Beta-adrenergic receptor kinase 1 (Homo sapiens) (UniProt P25098). The assay is described as follows: GRK2 binders displacing RNA aptamer, biochemical, validation, human GRK2, bead flow cytometry (AID 488806;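 active = aptamer binding inhibition above 30%, about 3 SD of noise from non-fluorescent compounds; inactive = inhibition at or below 30%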). The conditions noted are these: bead-bound GRK2, FAM-aptamer displacement, at 10 µM, stronger effect = higher value.
Assay [10] concerns the target AP-2 complex subunit beta (Homo sapiens) (UniProt P63010). The assay is described as follows: beta-arrestin/AP2 interaction blockers – biochemical, validation set, GST-AP2 beads, flow cytometry, pilot screen (AID 504541;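 active = inhibition above 54%, about 3 SD of non-fluorescent compounds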;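 note: AP2 carries R879A mutation and is captured from E. coli lysate; bead-bound FITC arrestin peptide fluorescence measuring arrestin peptide binding to AP2; 0% = DMSO wells and 100% = excess unlabeled arrestin peptide control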). Conditions: FITC arrestin peptide, at 10 µM, stronger effect = higher value, AP2 beta2 appendage fragment, R879A mutant.
The nature of assay [11]: cytosolic pH regulators acting via V-ATPase – S. cerevisiae, pHLuorin, HTS validation (AID 504600; in the data active = response above about 15%;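 note: plate controls were DMSO for no effect and reference compound for full effect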). Conditions: V-ATPase proton transport, at 10 µM, stronger effect = higher value.
Assay [12] has as its system anti-desmoglein-3 scFv antibody binding to human DSG3. The assay can be described thus: blockers of pathogenic pemphigus antibody–desmoglein-3 binding – biochemical, validation compound set, bead-based, flow cytometry, pilot screen (AID 588368;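 active = binding below the plate cutoff, the plate median minus 3 SD, with a reading above zero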;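 note: signal is the median channel fluorescence of bead-bound GFP antibody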). The conditions noted are these: Protein G beads, DSG3-Fc, scFv-GFP binding, at 10 µM, stronger effect = lower value.
A short description of assay [13]: Nile Red efflux blockade in pump-expressing yeast – validation compound set, multiplex, phenotypic, pilot screen (AID 588506;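 active = efflux inhibition above 0.42, the validation set average plus 4 SD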;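 note: Nile Red retained in cells so higher fluorescence means more efflux inhibition; 0 = negative control wells and 1 = enniatin B 25 µM full block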). The conditions noted are these: S. cerevisiae pump-expressing triplex, Nile Red efflux flow cytometry; at 10 µM; stronger effect = higher value; the pumps come from Candida albicans.
The target in assay [14] is ATP-binding cassette sub-family B member 6 (Homo sapiens) (UniProt Q9NP58). The assay is described as follows: blockers of ABCB6-driven porphyrin uptake – K562-ABCB6 cells, flow cytometry, validation set, pilot screen (AID 588550;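 active = inhibition above the screen-wide mean plus 3 SD, about 51%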;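 note: 0% = DMSO wells and 100% = benzethonium chloride 70 µM positive control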). The conditions noted are these: K562-ABCB6 porphyrin accumulation, 1 h, at 10 µM, stronger effect = higher value.
ATP-binding cassette sub-family B member 6 (Homo sapiens), sequence (Q9NP58 whole entry, looked up): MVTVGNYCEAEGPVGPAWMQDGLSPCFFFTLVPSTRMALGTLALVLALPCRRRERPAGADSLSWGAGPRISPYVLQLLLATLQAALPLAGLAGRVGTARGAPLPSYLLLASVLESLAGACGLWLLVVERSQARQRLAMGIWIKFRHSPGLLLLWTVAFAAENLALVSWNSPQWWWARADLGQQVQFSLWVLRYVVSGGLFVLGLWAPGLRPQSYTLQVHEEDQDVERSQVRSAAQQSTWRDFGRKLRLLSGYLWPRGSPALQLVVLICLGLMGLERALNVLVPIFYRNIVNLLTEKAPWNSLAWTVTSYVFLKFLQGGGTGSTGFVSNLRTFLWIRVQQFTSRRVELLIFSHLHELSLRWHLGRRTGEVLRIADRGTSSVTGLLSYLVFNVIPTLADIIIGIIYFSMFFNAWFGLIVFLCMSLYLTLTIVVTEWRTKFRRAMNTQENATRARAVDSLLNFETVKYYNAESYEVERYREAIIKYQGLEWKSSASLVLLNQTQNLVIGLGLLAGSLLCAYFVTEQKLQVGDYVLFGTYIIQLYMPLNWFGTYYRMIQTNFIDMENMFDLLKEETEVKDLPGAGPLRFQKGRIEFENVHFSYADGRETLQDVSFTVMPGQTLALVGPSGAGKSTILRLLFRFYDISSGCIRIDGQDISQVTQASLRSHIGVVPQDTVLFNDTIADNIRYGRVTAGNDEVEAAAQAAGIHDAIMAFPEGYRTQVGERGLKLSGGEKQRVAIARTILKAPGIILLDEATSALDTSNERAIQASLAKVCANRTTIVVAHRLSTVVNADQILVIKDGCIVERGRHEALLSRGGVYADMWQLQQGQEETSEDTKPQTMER
Assay [15] can be described thus: AML differentiation inducers, ER-HoxA9 marrow cells – cell-based, GFP/MAC1 double positive, flow cytometry, validation set, primary screen (AID 588685;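 active = differentiation response of at least 50%, scaled between solvent and reference control, from cells with both markers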;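 note: compound exposure lasts four days before antibody staining and flow analysis; 0% = DMSO wells and 100% = 5 µM fulvestrant positive control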). Conditions: stronger effect = higher value, normalized: vehicle 0, fulvestrant 100.

Integrin beta-1 (Homo sapiens) + Integrin alpha-4 (Homo sapiens), sequence (P05556 whole entry, looked up): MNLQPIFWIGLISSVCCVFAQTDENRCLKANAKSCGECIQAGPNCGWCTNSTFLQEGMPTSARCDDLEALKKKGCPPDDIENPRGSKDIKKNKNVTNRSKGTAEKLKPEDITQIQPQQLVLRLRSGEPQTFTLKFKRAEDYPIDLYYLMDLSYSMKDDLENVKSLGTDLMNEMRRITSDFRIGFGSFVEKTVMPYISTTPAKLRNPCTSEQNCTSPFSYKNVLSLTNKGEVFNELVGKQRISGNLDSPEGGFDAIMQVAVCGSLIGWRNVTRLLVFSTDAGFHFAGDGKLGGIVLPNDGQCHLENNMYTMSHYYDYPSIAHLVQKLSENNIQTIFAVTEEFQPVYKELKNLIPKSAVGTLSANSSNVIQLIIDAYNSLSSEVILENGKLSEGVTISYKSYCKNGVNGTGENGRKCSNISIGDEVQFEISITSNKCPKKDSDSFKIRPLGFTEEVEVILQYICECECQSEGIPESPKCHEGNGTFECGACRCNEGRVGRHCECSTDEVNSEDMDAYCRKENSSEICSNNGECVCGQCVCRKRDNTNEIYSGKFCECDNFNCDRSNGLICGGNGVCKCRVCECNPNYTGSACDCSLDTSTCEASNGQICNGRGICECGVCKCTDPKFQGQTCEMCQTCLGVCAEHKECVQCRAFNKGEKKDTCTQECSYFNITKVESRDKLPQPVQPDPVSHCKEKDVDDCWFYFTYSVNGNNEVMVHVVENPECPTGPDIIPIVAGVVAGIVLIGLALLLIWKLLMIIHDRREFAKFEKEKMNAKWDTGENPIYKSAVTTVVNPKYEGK
Integrin beta-1 (Homo sapiens) + Integrin alpha-4 (Homo sapiens), sequence (P13612 whole entry, looked up): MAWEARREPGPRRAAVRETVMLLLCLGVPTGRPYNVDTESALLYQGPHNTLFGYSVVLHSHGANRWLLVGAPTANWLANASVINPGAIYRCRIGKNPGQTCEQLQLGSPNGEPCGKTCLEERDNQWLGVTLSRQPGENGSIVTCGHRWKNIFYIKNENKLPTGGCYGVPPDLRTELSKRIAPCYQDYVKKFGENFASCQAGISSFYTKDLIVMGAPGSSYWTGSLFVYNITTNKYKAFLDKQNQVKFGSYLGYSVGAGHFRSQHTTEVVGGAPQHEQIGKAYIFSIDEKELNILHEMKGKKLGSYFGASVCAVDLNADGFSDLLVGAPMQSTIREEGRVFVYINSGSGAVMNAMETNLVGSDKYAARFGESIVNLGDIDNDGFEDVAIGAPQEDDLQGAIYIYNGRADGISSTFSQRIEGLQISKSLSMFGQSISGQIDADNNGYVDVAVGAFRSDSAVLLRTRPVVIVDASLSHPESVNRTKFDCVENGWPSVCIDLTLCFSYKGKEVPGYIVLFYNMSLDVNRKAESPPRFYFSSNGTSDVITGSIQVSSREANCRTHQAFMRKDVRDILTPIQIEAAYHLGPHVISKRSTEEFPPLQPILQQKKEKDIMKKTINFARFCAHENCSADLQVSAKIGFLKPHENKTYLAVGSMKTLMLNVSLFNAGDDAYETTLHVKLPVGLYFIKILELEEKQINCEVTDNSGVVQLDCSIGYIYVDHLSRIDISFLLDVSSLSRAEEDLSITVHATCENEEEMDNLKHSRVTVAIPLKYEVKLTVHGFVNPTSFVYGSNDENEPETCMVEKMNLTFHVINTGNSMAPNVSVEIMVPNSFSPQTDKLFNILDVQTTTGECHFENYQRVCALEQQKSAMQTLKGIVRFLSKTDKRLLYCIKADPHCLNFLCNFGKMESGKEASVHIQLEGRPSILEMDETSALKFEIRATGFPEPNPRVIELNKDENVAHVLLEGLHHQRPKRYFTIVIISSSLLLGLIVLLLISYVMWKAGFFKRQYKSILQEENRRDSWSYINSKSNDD
AP-2 complex subunit beta (Homo sapiens), sequence (P63010 whole entry, looked up, the tested form may be a part, one chain of several): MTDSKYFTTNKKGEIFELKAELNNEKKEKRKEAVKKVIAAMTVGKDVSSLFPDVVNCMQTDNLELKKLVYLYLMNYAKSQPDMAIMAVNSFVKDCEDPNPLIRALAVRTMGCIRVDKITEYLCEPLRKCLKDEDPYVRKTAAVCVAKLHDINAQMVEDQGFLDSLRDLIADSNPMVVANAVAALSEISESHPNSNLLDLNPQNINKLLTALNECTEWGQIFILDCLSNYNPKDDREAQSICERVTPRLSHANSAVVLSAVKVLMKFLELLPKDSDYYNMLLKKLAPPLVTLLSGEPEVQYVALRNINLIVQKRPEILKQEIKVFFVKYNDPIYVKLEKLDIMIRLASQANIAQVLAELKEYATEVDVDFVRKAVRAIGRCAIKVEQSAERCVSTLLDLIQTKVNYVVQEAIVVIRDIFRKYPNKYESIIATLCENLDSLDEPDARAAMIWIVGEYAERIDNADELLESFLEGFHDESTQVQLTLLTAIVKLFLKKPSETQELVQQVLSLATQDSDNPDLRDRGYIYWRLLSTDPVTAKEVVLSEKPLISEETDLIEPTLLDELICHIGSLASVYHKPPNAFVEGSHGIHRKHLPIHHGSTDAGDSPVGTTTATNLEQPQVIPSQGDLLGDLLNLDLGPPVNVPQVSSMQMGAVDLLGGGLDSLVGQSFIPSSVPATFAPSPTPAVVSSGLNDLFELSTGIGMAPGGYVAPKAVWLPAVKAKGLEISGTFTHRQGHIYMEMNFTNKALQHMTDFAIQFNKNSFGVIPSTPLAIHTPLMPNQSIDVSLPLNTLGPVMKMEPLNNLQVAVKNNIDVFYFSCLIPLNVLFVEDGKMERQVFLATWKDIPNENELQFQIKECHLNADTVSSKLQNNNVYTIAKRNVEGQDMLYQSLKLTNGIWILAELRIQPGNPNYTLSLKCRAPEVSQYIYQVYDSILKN
Beta-adrenergic receptor kinase 1 (Homo sapiens), sequence (P25098 whole entry, looked up): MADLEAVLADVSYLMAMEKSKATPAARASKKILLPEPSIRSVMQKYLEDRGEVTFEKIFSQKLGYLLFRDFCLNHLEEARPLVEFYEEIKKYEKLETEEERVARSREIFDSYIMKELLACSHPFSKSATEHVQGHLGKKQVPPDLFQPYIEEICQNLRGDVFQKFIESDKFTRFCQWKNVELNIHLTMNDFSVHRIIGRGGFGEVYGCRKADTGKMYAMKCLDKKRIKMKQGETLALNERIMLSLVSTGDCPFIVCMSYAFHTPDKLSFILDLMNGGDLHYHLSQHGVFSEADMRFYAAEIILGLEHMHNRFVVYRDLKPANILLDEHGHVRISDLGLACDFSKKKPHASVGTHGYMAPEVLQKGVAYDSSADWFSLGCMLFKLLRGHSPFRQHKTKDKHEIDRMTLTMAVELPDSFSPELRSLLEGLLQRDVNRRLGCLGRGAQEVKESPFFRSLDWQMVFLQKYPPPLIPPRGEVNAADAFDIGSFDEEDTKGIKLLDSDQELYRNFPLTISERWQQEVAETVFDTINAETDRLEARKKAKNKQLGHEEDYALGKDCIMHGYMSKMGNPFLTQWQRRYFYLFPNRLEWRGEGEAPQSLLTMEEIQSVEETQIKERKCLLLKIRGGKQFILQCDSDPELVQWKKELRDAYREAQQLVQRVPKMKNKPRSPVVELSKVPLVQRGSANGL

Take `COC(=O)c1ccccc1OCCOCCOc1cccc2ccc(C)nc12`: in assay [1], the percent of DMSO control GFP is 106% (inactive). For the same molecule, the GFP response vs DMSO was 103% (inactive) in [2] and 90.3% (inactive) in assay [4]. Besides, the percent response of DMSO control in [3] is 99.8% (inactive). Further, the GFP response, % of DMSO in [5] was 100% (inactive). The molecule further came in with a double positive events in assay [6] of 49.8%. In addition, the vesicle binding response in [6] is 145% (inactive). The values for the inhibition in [7], in assay [10] and in [14] were 14.7% (inactive), -2.13% (inactive) and 9% (inactive), respectively. In addition, the superoxide response (% of plate) in assay [8] is 116% (inactive). Further, the aptamer binding inhibition in assay [9] is 2% (inactive). For the same molecule, the response in assay [11] was 4.14% (inactive). The binding (% of control) in [12] is 103% (inactive). Besides, the efflux inhibition (fraction of control) in [13] was -0.05 (inactive). In addition, the differentiation response in assay [15] is -13.1% (inactive).

In the case of `Cc1cc(-c2nn(-c3ccccc3F)cc2CN2CCC(O)CC2)c(C)s1`, in assay [1], the percent of DMSO control GFP is 102% (inactive). Besides, the GFP response vs DMSO is 98.9% (inactive) in assay [2] and 93.3% (inactive) in [4]. Further, the percent response of DMSO control in [3] was 104% (inactive). Moreover, the GFP response, % of DMSO in [5] was 95.5% (inactive). The same molecule showed a double positive events in assay [6] of 47.2%. The vesicle binding response in assay [6] is 132% (inactive). In addition, the inhibition was -7.7% (inactive) in assay [7], -9.39% (inactive) in assay [10] and 10% (inactive) in [14]. Moreover, the superoxide response (% of plate) in assay [8] is 93.1% (inactive). The aptamer binding inhibition in [9] is 4% (inactive). Further, the response in [11] was 0.7% (inactive). In assay [12], the binding (% of control) was 98.3% (inactive). Besides, the efflux inhibition (fraction of control) in [13] was -0.35 (inactive). The differentiation response in [15] was -30.9% (inactive).

Take `COc1ccc2oc(=O)c(C(=O)N3CCN(c4ccccc4)CC3)cc2c1`: the percent of DMSO control GFP in [1] is 97.8% (inactive). The GFP response vs DMSO is 93.8% (inactive) in [2] and 89.3% (inactive) in assay [4]. The percent response of DMSO control in [3] was 101% (inactive). Besides, the GFP response, % of DMSO in assay [5] was 90.3% (inactive). This molecule gave a double positive events in assay [6] of 52.5%. In assay [6], the vesicle binding response was 130% (inactive). The inhibition in [7] was 12.8% (inactive); in assay [10], 10.5% (inactive); in assay [14], 10% (inactive). Moreover, the superoxide response (% of plate) in assay [8] was 110% (inactive). Moreover, the aptamer binding inhibition in [9] is 2% (inactive). Moreover, the response in assay [11] is -1.57% (inactive). The binding (% of control) in assay [12] is 101% (inactive). The efflux inhibition (fraction of control) in assay [13] was -0.54 (inactive). Further, the differentiation response in assay [15] was 25.6% (inactive).

As for `Cc1nc(C(=O)Nc2ccccc2Cl)cc2c1[nH]c1ccccc12`, the percent of DMSO control GFP in [1] is 99.6% (inactive). The GFP response vs DMSO in [2] was 108% (inactive); in assay [4], 100% (inactive). Moreover, in assay [3], the percent response of DMSO control is 106% (inactive). Moreover, the GFP response, % of DMSO in [5] is 98.2% (inactive). Moreover, in assay [6], the double positive events stood at 53.9%. Also, the vesicle binding response in assay [6] was 172% (inactive). Moreover, the results for the inhibition in assay [7], in [10] and in assay [14] were -1.17% (inactive), -0.33% (inactive) and 11% (inactive), respectively. Further, in assay [8], the superoxide response (% of plate) was 111% (inactive). In addition, the aptamer binding inhibition in assay [9] was 1% (inactive). In addition, the response in assay [11] is 2.14% (inactive). The binding (% of control) in assay [12] was 95.4% (inactive). Further, the efflux inhibition (fraction of control) in assay [13] was 0.14 (inactive). Besides, the differentiation response in [15] is -9.89% (inactive).

For `COc1ccc(C2NC(=O)c3ccccc3N2)cc1OC` (stereo not given), the percent of DMSO control GFP in [1] was 98.8% (inactive). The GFP response vs DMSO in [2] was 99.9% (inactive); in assay [4], 94.3% (inactive). Besides, the percent response of DMSO control in assay [3] is 96.9% (inactive). The GFP response, % of DMSO in assay [5] was 92.2% (inactive). The same molecule came in with a double positive events in assay [6] of 64.4%. Also, in assay [6], the vesicle binding response is 117% (inactive). The inhibition is 10.9% (inactive) in assay [7], 3.03% (inactive) in assay [10] and 11% (inactive) in assay [14]. The superoxide response (% of plate) in [8] is 108% (inactive). Further, in assay [9], the aptamer binding inhibition was 5% (inactive). For the same molecule, the response in assay [11] was 1.73% (inactive). Also, the binding (% of control) in assay [12] was 95.1% (inactive). For the same molecule, the efflux inhibition (fraction of control) in [13] was 0.06 (inactive). Also, the differentiation response in [15] was -3.43% (inactive).

One may read the inhibition as the relative decrease from the control value, in per cent.
